# From PubChem
# A selection: hits, their analogues and other compounds. The true share with any hit is near 3%.
# SENP8 block-1: SENP8 protease inhibitors, primary screen, biochemical, luminescence; Sentrin-specific protease 8 (Homo sapiens), Q96LD8; purified SENP8, Z-RLRGG-aminoluciferin cleavage; inhibition, % at 10 µM; 330,000 compounds, 1.2% hits; in the data active means inhibition above about 50%
# SENP8 block-2: human SENP8 protease inhibitors, primary screen, biochemical, fluorescence, Nedd8 protein substrate, uHTS | inhibition, % at 20 µM | recombinant SENP8 | 360,000 compounds, 0.64% hits; in the data active means inhibition mostly above about 40%, no sharp cut-off; inactive means mostly below about 27%
# C8 TRAIL sens: viability loss with TRAIL in NB7+C8 cells, primary screen, TRAIL sensitizer project, cell-based, ATPlite luminescence | inhibition (viability loss, TRAIL sensitization), % at 10 µM | 360,000 compounds, 1% hits;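 active means compounds causing at least 50% loss of cell viability in the single-dose screen, relative to plate controls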
# PPC-1+TRAIL kill: compounds killing PPC-1 cancer cells with TRAIL present, primary screen, TRAIL potentiator project, ATPLite luminescence, uHTS. PPC-1 cells + TRAIL, ATPLite viability luminescence. cell killing (% activity), % at 4 µM or 5 µM. 220,000 compounds, 0.41% hits. AID 1443, 2008;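 active means cell killing above 50% in the first pass at 4 µM, then a duplicate retest at 5 µM averaging 50% or more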;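 further: plate controls were cells with TRAIL plus DMSO for no effect and medium-only wells lacking cells for full effect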
# SENP6 block: SENP6 protease inhibitors, primary screen, biochemical, luminescence, uHTS | Recombinant SENP6 catalytic domain, aminoluciferin luminescence | inhibition, % at 10 µM | 330,000 compounds, 1.8% hits | AID 2599, 2010;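 active means inhibition above about 50% at the single tested dose, limit read from the data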;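 further: plate controls were DMSO wells with enzyme for no effect and DMSO wells lacking enzyme for full effect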
# SENP7 block: SENP7 protease inhibitors, primary screen, biochemical, luminescence, uHTS. inhibition, % at 5 µM. 330,000 compounds, 1.5% hits. recombinant SENP7, Z-RLRGG-aminoluciferin luminescence, 40 min;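 active means inhibition above about 50% at the single test dose, limit read from the data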;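 further: plate controls were DMSO with enzyme for no effect and no enzyme buffer wells for full effect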
# Target sequence (Q9BQF6 706-1050 limits assumed): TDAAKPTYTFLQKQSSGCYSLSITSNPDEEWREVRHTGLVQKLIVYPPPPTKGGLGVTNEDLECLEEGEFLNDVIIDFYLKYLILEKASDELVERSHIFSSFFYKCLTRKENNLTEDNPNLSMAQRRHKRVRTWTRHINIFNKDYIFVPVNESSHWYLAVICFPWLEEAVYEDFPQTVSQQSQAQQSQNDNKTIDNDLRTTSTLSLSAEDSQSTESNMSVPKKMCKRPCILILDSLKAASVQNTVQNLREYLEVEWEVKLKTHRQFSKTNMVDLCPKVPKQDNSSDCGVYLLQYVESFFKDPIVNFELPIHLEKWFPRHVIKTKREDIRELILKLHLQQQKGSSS
# SENP8 confirm: SENP8 protease inhibitors, retest, confirmation, biochemical, luminescence, single concentration | shares compounds with SENP7 block | Recombinant SENP8, Z-RLRGG-aminoluciferin luminescence, 60 min | inhibition, % at 12.5 µM | 6,200 compounds, 40% hits | AID 488912, 2010;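 active means mean inhibition across replicates above about 50%, limit read from the data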
# SENP6 conf: SENP6 protease inhibitors, confirmation, biochemical, luminescence, single concentration. shares compounds with SENP7 block. recombinant SENP6, Z-RLRGG-aminoluciferin luminescence. inhibition, % at 12.5 µM. 6,200 compounds, 58% hits. AID 488915, 2010
# SENP7 confirm: SENP7 protease inhibitors, retest, confirmation, biochemical, luminescence, single concentration. inhibition, % at 12.5 µM. shares compounds with SENP7 block. recombinant SENP7, Z-RLRGG-aminoluciferin luminescence, 40 min. 6,200 compounds, 69% hits
# Casp3 select: caspase-3 protease inhibitors, confirmation, selectivity assay for SENP inhibitor project, biochemical, single concentration. shares compounds with SENP7 block. purified caspase-3, Z-DEVD-aminoluciferin luminescence, 60 min. inhibition, % at 12.5 µM. 6,200 compounds, 60% hits. AID 488918, 2010;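 active means mean inhibition above about 50%, limit read from the data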;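 further: plate controls were enzyme with DMSO for no effect and wells without caspase-3 for full effect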
# Target sequence (P42574 28-227 limits assumed): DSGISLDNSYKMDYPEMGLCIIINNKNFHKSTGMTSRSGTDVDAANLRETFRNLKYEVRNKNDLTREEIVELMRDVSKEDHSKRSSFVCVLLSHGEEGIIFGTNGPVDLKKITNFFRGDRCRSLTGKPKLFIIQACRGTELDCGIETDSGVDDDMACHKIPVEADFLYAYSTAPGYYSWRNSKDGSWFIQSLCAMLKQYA
# Luc interf: luminescence interference (SENP counter-screen); AID 488919; Pre-incubated SENP8/Z-RLRGG-aminoluciferin, luciferase luminescence interference; inhibition, % at 12.5 µM; 6,200 compounds, 39% hits; shares compounds with SENP7 block;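 active means mean inhibition above about 50% when retested at one dose, limit read from the data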;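 further: plate controls were DMSO wells with completed reaction for no effect and substrate without enzyme for full effect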
# Numbers without * were called inactive; . = not tested or not shown.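 How the source made its calls, unless noted: active means mean inhibition above about 50% in the one-dose retest (limit read from the data); inactive means the rest.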
SMILES,SENP8 block-1,SENP8 block-2,C8 TRAIL sens,PPC-1+TRAIL kill,SENP6 block,SENP7 block,SENP8 confirm,SENP6 conf,SENP7 confirm,Casp3 select,Luc interf
CC(C)n1cnc2cc(NCc3ccccn3)ccc21,1,-16,-4,24,-1,4,.,.,.,.,.
CCOc1ccc(C(=O)O/N=C(\N)c2ccccn2)cc1,97*,7,93*,.,98*,100*,98*,99*,102*,98*,73*
O=C(CCC1CCCCC1)NCc1cccnc1,0,12,-20,.,2,7,.,.,.,.,.
Cn1c(/C=N/Nc2nc3ccccc3[nH]2)nc2ccccc21,60*,16,38,48,83*,74*,62*,59*,82*,52*,15
COc1ccccc1-c1c(C#N)c(N)nc2c1CCc1ccccc1-2,78*,-394,-11,18,96*,78*,7,8,12,3,3
CC(=O)c1sc(NC(=O)c2ccc(Cl)cc2)nc1C,37,-27,8,16,0,72*,17,18,7,25,9
N/C(=N\OC(=O)c1cccc(Cl)c1)c1ccccn1,87*,11,56*,40,92*,94*,90*,90*,100*,95*,45
Cc1cccc(C(=O)Nc2cccc3cccnc23)c1,1,14,13,.,45,21,.,.,.,.,.
CC(OC(=O)CN1C(=O)NC2(CCCC2)C1=O)C(=O)Nc1cccc(Cl)c1 (stereo not drawn),-6,6,-9,.,-3,-3,.,.,.,.,.
Cc1ccccc1/C=C\c1nc2ccccc2c(=O)[nH]1,69*,-74,35,32,76*,85*,15,24,62*,25,-4
Clc1nccnc1N/N=C/c1ccc(Br)cc1,94*,-204,-1,.,96*,98*,97*,98*,102*,97*,96*
N#Cc1c(N)n(CCc2ccc(F)cc2)c2nc3ccccc3nc12,24,-413,0,-3,62*,15,-17,0,4,-1,-2
Cc1nc(NC(=O)c2cccnc2Cl)sc1C,32,-10,10,.,54*,49,36,37,75*,80*,60*
Cc1nn(-c2cccc(Cl)c2)nc1C(=O)O,2,16,-19,3,6,4,.,.,.,.,.
Cc1cc(N2CCOCC2)nc2ccc(NC(=S)N3CCCCC3C)cc12 (stereo not drawn),29,-368,2,15,55*,13,4,6,7,1,3
CCOc1ccc(/C=N/Nc2cc(N3CCOCC3)nc(C)n2)c(O)c1,5,-8,3,.,20,-5,.,.,.,.,.
COc1ccc(/C=N/Nc2cc(N3CCCC3)nc(N3CCCC3)n2)cc1,14,-15,31,17,52*,38,16,51*,34,4,3
Cc1ccc(NC(=O)Nc2nnc(-c3ccccc3)o2)cc1,0,6,6,30,-7,6,.,.,.,.,.
O=C(N/N=C/c1ccc([N+](=O)[O-])s1)c1ccncc1,12,34,29,18,58*,21,7,44,10,6,-3
COc1cccc(C(C)(O)c2nc(-c3ccc(N(C)C)cc3)cs2)c1 (stereo not drawn),.,8,13,.,.,.,.,.,.,.,.
COc1cc(/C=C2\CC/C(=C\c3cc(OC)c(OC)c(OC)c3)C2=O)cc(OC)c1OC,0,-28,12,0,3,-3,.,.,.,.,.
O=C(OCC(=O)N1CCc2ccccc21)[C@@H]1CC(O)CN1S(=O)(=O)c1ccccc1[N+](=O)[O-] (stereo partly drawn),6,9,-9,.,2,0,.,.,.,.,.
O=C(Nc1cc(Cl)cc(Cl)c1)c1cccc(OC(F)F)c1,-1,24,12,11,54*,14,42,33,69*,8,10
O=C(Nc1ccc2ccccc2n1)c1ccc(Cl)cc1,50*,0,31,.,56*,72*,25,48,59*,59*,16
CN(C)c1ccc(/C=N\Nc2ccccn2)cc1,34,-172,32,.,68*,54*,58*,57*,86*,68*,28
SMILES,SENP8 block-1,SENP8 block-2,C8 TRAIL sens,PPC-1+TRAIL kill,SENP6 block,SENP7 block,SENP8 confirm,SENP6 conf,SENP7 confirm,Casp3 select,Luc interf
CN(C)c1ccc(/C=c2\sc3nc(-c4ccccc4)nn3c2=O)cc1,-8,.,.,10,-12,-4,.,.,.,.,.
Cc1cccc(NC(=S)NNC(=O)c2csc(C(C)C)c2)c1,50,20,20,23,77*,87*,9,11,12,8,18
O=C(CCCN1C(=O)/C(=C/c2ccccc2)SC1=S)Nc1ccc(C(=O)O)c(O)c1,73*,18,-3,.,79*,20,73*,72*,84*,32,76*
Cc1cc(O)cc2c1C(=O)/C(=C/c1ccco1)O2,63*,-71,-3,.,67*,2,85*,87*,98*,90*,89*
COc1ccc2nc(-c3ccccn3)[nH]c2c1,59*,-412,40,.,77*,82*,78*,73*,93*,89*,73*
Cc1cccc(-c2nc(S(=O)(=O)c3ccc(F)cc3)c(NCCCN3CCOCC3)o2)c1,-8,-18,-8,.,-9,-10,.,.,.,.,.
COc1ccccc1NC(=O)c1ccc(C(=O)Nc2ccccc2OC)nc1,-1,6,4,.,15,3,.,.,.,.,.
O=C(Cc1ccccc1)Nc1cccc(C(=O)O)c1O,6,-363,1,-14,3,1,.,.,.,.,.
